In the library only some 3.8% were active in any assay of this set; here they are far more common.
Wnt bcat act: activates Wnt/beta-catenin signaling in a reporter cell assay. activator, plate reader. activation, % at 9.35 µM. 1.2% of 300,000 active; in the data active = activation above about 30%, passing the limit was not always enough; inconclusive = no clear call, values can overlap the other calls;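 also: 0% = neutral control wells and 100% = positive control wells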
HSF1 inh: HSF1 inhibition | NIH3T3-HGL HSE-luciferase, MG132-induced, luminescence 8 h; active compounds read low | activity change, negative = inhibition, % at 7.5 µM (by protocol) | 0.77% of 300,000 active;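 active = more than half of replicate wells show activity change below -50%, luminescence cut by over half; inconclusive = some wells, but at most half, below -50%; inactive = no replicate well below -50%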;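 also: luciferase reports HSF-1 transcriptional activity via heat shock element; 0% = median of DMSO wells and -100% = zero luminescence signal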
esBAF inh: blocks esBAF chromatin remodeling in mouse ES cells. 2% of 350,000 active. reporter increase, % at 12.5 µM. Bmi1-luciferase knock-in reporter, 24 h; 100% = twice the neutral-well signal; in the data active = activation above about 40%; inconclusive = no clear call, values can overlap the other calls;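 also: 0% = median of the plate's neutral control wells and 100% = double that signal; a rise in the Bmi1 reporter signal indicates esBAF inhibition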
MITF act: increases MITF-driven TRPM1 promoter luciferase signal; activation, % at 12.5 µM; AID 588334; 0.75% of 300,000 active; SK-MEL-5 TRPM1-promoter luciferase, 24 h; % of positive control, neutral wells = 0;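 active = mean activation of at least 80% with every replicate also reaching 80%; inconclusive = mean reaches 80% but some replicate falls short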;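 also: 0% = neutral control wells and 100% = parthenolide positive control wells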
HSF1 activator: increases HSF-1 driven luciferase reporter signal | NIH3T3-HGL HSF-1 luciferase reporter, MG132, 8 h; 100% = twice DMSO control signal | activation, % at 9 µM | 1.7% of 300,000 active | AID 504408;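 active = mean replicate activation of at least 50% with a set share of replicates each reaching 50%; inconclusive = only one of those two conditions met; inactive = mean below 50% and too few replicates reaching it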;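 also: 0% = median of the neutral control wells and 100% = twice that signal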
* hit, by the source's call; u = inconclusive; x = not tested or not shown.

SMILES	Wnt bcat act	HSF1 inh	esBAF inh	MITF act	HSF1 activator
Cc1ccccc1/C=C1\OC(=O)c2ccccc21	x	23.9	18.1	39.8	46.5
CC(C)COCC(O)CCC(=O)NNC(=S)Nc1ccccc1 (stereo unspecified)	-2.1	-12.7	x	11.1	7.3
O=C(C[C@H]1CC[C@@H](NC(=O)c2cccnc2)[C@@H](CO)O1)NCCN1CCCCC1	x	x	-0.4	x	x
O=C(Nc1ccccc1F)N[C@H]1CC[C@@H](CCNS(=O)(=O)c2ccccc2)O[C@H]1CO	x	x	0.4	x	x
O=C(Cc1cccs1)Nc1cccc(-c2nc3cc4ccccc4cc3[nH]2)c1	30.0	39.0	x	79.4	74.0*
CC(=O)c1ccc(Nc2ncnc3c2oc2ccccc23)cc1	x	-3.4	64.7*	60.1	12.0
CC(C)c1ccc(Nc2nc(Cl)nc(NCCO)n2)cc1	1.0	-2.4	7.9	x	-0.1
C[C@@H]1CN([C@H](C)CO)C(=O)Cc2cc(NC(=O)CCN3CCOCC3)ccc2O[C@H]1CN(C)S(C)(=O)=O	x	x	0.4	x	x
CCOc1ccc(N2C(=O)CCC2=O)cc1	-8.5	3.6	-5.6	x	2.8
O=C(c1ccccc1)c1coc2c1C(=O)c1ccccc1C2=O	8.3	-6.5	x	-27.3	-18.6
CCC(=O)Nc1ccc2c(c1)C(=O)N(C)C[C@H](OC)[C@H](C)CN(C(=O)CN(C)C)[C@H](C)CO2	x	x	-1.7	x	x
CCN1[C@@H]2Cn3c(ccc(C4=CCCCC4)c3=O)[C@H]1[C@@H](C(=O)NCCc1ccncc1)[C@@H]2CO	x	x	-8.1	x	x
CC(C)=C1C2CCC1C1C(=O)N(c3nc(-c4ccccc4)c(C)s3)C(=O)C21 (stereo unspecified)	-4.9	19.9	x	-12.8	74.1*
Nc1cc2c(cc1Br)-c1ccccc1C2=NO	33.5*	x	62.6*	15.7	x
O/N=C/c1cn(-c2ccccc2)nc1-c1cccnc1	-0.2	1.1	x	7.8	7.9
O=C(C[C@H]1CC[C@H](NC(=O)Nc2ccc(C(F)(F)F)cc2)[C@@H](CO)O1)NCc1ccccn1	x	x	-1.6	x	x
COc1ccccc1N1CC(C)C(=O)NC1=S (stereo unspecified)	0.1	-56.0*	-6.4	-11.6	-67.8
C[C@H](CO)N1C[C@H](C)[C@H](CN(C)C(=O)C2CCCCC2)OCCCC[C@H](C)Oc2ccc(NS(C)(=O)=O)cc2C1=O	x	x	11.3	x	x
Fc1cccc2sc(Nc3nnc(-c4ccco4)o3)nc12	38.3*	-0.8	13.7	29.7	28.9
O=C(Nc1nnc(Cc2ccccc2)s1)c1cccs1	x	23.6	43.6*	46.2	u
CCCNC(=O)N1[C@H](C#N)[C@H](c2ccc(-c3ccc(C(=O)N(C)C)cc3)cc2)[C@@H]1CO	x	x	-3.4	x	x
Cc1ccc(C(=O)NCCCc2ccccc2)s1	52.6*	9.5	x	87.4*	41.1
COc1ccc(NC(=O)N(C)C[C@H]2Oc3ccc(NC(=O)CCN4CCOCC4)cc3CC(=O)N([C@H](C)CO)C[C@H]2C)cc1	x	x	-0.9	x	x
Cc1cc(C)n(-c2cc(C(C)(C)C)nc3c(-c4ccccc4)cnn23)n1	55.9*	x	x	120.9*	x
COC(=O)CSC(C(=O)Nc1ccc(C)c(C)c1)c1ccccc1 (stereo unspecified)	34.8*	2.0	-1.3	28.5	-1.7
SMILES	Wnt bcat act	HSF1 inh	esBAF inh	MITF act	HSF1 activator
COc1ccccc1CNc1ccc([N+](=O)[O-])cc1C	0.1	27.3	x	-10.5	55.0*
COc1ccccc1N1CCN(/N=C/c2cccc(Cl)c2)CC1	42.1*	16.0	99.7*	x	60.1*
CO[C@H]1CN(C)C(=O)c2cc(NC(=O)C3CCCC3)ccc2OC[C@H](C)N(C)C[C@H]1C	x	x	-2.6	x	x
C[C@H]1CCCCO[C@@H](CN(C)C(=O)Cc2ccccc2)[C@@H](C)CN([C@@H](C)CO)C(=O)c2cc(NC(=O)CCC(F)(F)F)ccc2O1	x	x	-0.6	x	x
O=c1cc(-c2ccccc2)nc2n1Cc1ccccc1-2	x	0.5	9.6	-1.5	-5.7
C[C@H](CO)N1C[C@H](C)[C@@H](CN(C)Cc2cccnc2)Oc2ncc(C#CC3CCCCC3)cc2C1=O	x	x	1.1	x	x
COc1ccc(C2=NN(C(=O)CN3CCOCC3)C(c3nc4ccccc4[nH]3)C2)cc1 (stereo unspecified)	u	5.0	59.5*	35.2	15.3
Cc1cc(C(=O)NC(=S)Nc2cccc(NC(=O)C(C)C)c2)ccc1[N+](=O)[O-]	10.5	-11.6	49.4*	22.8	-18.0
O=C(CNC1CCCCC1)N1CCc2ccccc2C1	-3.0	-3.9	x	x	1.0
